Test results as given in the supplement of paper PMC9254222.
Over roughly 1,100 compounds, “Renilla luciferase signal (cell health) relative to plate median” has its median near 0.97; the highest 2% begin near 1.6. The full list was thinned out, with the highest values kept by preference.

Test system: HEK293T (UBE3A T485A transfected, BAR Wnt reporter)
Experiment: Renilla luciferase signal (cell health) relative to plate median (fold (linear ratio)); higher = higher Renilla signal
Details: 24 h
In short: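 HEK293T cells were grown in DMEM with 10% FBS at 37°C and 5% CO2, at 4500 cells/well in white 384-well plates. They were transfected with a BAR firefly luciferase Wnt reporter, TK-Renilla and an expression plasmid using Fugene 6. Four hours later, robots dosed the chemicals at 0.01–100 uM for 24 h, followed by Dual-Glo luciferase readout. Wnt activity (firefly/Renilla ratio) and cell health (raw Renilla) were median-centred per plate, averaged over four biological replicates.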

| SMILES | Renilla luciferase signal (concentration: 0.01 uM) | Renilla luciferase signal (concentration: 0.1 uM) | Renilla luciferase signal (concentration: 1 uM) | Renilla luciferase signal (concentration: 10 uM) | Renilla luciferase signal (concentration: 100 uM) |
| --- | --- | --- | --- | --- | --- |
| O=C(NC(=O)c1c(F)cccc1F)Nc1ccc(OC(F)(F)C(F)OC(F)(F)F)c(Cl)c1 (configuration not stated) [Novaluron] | 1.08 | 0.982 | 0.998 | 0.935 | 1.48 |
| CNC(=O)Oc1ccccc1OC(C)C [Propoxur] | 0.908 | 0.899 | 0.869 | 0.843 | 1.18 |
| O=C(O)C(Cl)(Cl)Cl [Trichloroacetic acid] | – | 0.932 | 1.09 | 1.11 | 1.35 |
| CCCCC(CC)COC(=O)CCCCC(=O)OCC(CC)CCCC (configuration not stated) [Di(2-ethylhexyl) adipate] | – | 1.15 | 1.09 | 1.28 | 1.76 |
| CN(C)C(=O)Nc1cccc(C(F)(F)F)c1 [Fluometuron] | 1.01 | 0.858 | 0.955 | 0.915 | 1.74 |
| Oc1ccccc1-c1ccccc1 [2-Phenylphenol] | 1.08 | 1.08 | 0.948 | 1.01 | 0.987 |
| O=C(O)C(F)(F)C(F)(F)C(F)(F)C(F)(F)C(F)(F)C(F)(F)C(F)(F)F | 0.983 | 0.781 | 0.834 | 0.9 | 1.9 |
| Nc1cnn(-c2ccccc2)c(=O)c1Cl [Chloridazon] | 0.928 | 0.982 | 0.916 | 1.1 | 1.34 |
| C[C@@H]1C[C@@H]([C@H](O)CC2CC(=O)NC(=O)C2)C(=O)[C@@H](C)C1 [Cycloheximide] | – | 0.674 | 0.0448 | 0.0298 | 0.0285 |
| CN(C)c1nc(=O)n(C2CCCCC2)c(=O)n1C [Hexazinone] | 0.842 | 0.839 | 0.85 | 0.916 | 1.2 |
| Clc1cccc(Cl)c1Cl [1,2,3-Trichlorobenzene] | – | 1.21 | 0.959 | 1.18 | 1.43 |
| CCOP(=S)(OCC)SCn1c(=O)oc2cc(Cl)ccc21 [Phosalone] | 0.915 | 1.15 | 1.1 | 1.11 | 0.931 |
| CC(O)CCO (configuration not stated) [1,3-Butanediol] | – | 1.06 | 1.08 | 1.16 | 1.47 |
| FC(F)C(F)(F)OCC(Cn1cncn1)c1ccc(Cl)cc1Cl (stereo not drawn) [Tetraconazole] | 1.01 | 1.09 | 0.957 | 0.997 | 0.0289 |
| CN(C)c1ccc(C(=O)c2ccc(N(C)C)cc2)cc1 [Michler's ketone] | – | 1.09 | 1.03 | 0.702 | 0.267 |
| CCCCN(CC)c1c([N+](=O)[O-])cc(C(F)(F)F)cc1[N+](=O)[O-] [Benfluralin] | 1.12 | 0.838 | 0.99 | 0.917 | 1.31 |
| O=P(Oc1ccccc1)(Oc1ccccc1)Oc1ccccc1 [Triphenyl phosphate] | – | 0.815 | 0.778 | 0.825 | 1.02 |
| O=C(O)CNCP(=O)(O)O [Glyphosate] | 0.796 | 0.874 | 0.905 | 1.07 | 2.5 |
| c1cc2ccc3cccc4ccc(c1)c2c34 [Pyrene] | – | 0.967 | 0.928 | 1.05 | 0.889 |
| CC(C)(O)C(=O)Nc1ccc([N+](=O)[O-])c(C(F)(F)F)c1 [Hydroxyflutamide] | – | 0.949 | 0.928 | 0.775 | 0.129 |
| CCSC(=O)N1CCCCCC1 [Molinate] | 0.998 | 0.899 | 0.905 | 1.04 | 1.8 |

| SMILES | Renilla luciferase signal (concentration: 0.01 uM) | Renilla luciferase signal (concentration: 0.1 uM) | Renilla luciferase signal (concentration: 1 uM) | Renilla luciferase signal (concentration: 10 uM) | Renilla luciferase signal (concentration: 100 uM) |
| --- | --- | --- | --- | --- | --- |
| CC(C)=CC1C(C(=O)OCc2coc(Cc3ccccc3)c2)C1(C)C (configuration not stated) [Resmethrin] | 1.12 | 1.04 | 0.974 | 1.01 | 0.166 |
| CCC(=O)C(CC(C)N(C)C)(c1ccccc1)c1ccccc1.Cl (configuration not stated) [Methadone hydrochloride] | – | 1.01 | 1.01 | 1.07 | 0.142 |
| NS(=O)(=O)C(F)(F)C(F)(F)C(F)(F)C(F)(F)C(F)(F)C(F)(F)C(F)(F)C(F)(F)F | – | 0.448 | 0.567 | 0.447 | 0.0943 |
| Clc1cccc(Cl)c1 [1,3-Dichlorobenzene] | – | 0.976 | 1.06 | 1.08 | 1.26 |
| CSC(=O)c1c(C(F)F)nc(C(F)(F)F)c(C(=O)SC)c1CC(C)C [Dithiopyr] | 0.664 | 0.813 | 0.927 | 0.835 | 1.14 |
| CSc1nc(NC(C)C)nc(NC(C)C)n1 [Prometryn] | 1.14 | 1.03 | 0.973 | 1.01 | 0.989 |
| O=C(O)CCCOc1ccc(Cl)cc1Cl | 1.02 | 0.895 | 0.898 | 0.957 | 1.44 |
| Cc1cc(Cl)ccc1OCC(=O)O | 1.11 | 1.19 | 1.09 | 1.12 | 1.34 |
| O=Cc1ccco1 [Furfural] | – | 1.24 | 1.36 | 1.2 | 1.45 |
| CCCCC(CC)COC(=O)c1ccc(C(=O)OCC(CC)CCCC)c(C(=O)OCC(CC)CCCC)c1 (configuration not stated) [Tris(2-ethylhexyl) trimellitate] | – | 0.879 | 0.991 | 0.972 | 1.2 |
| COc1ccc(-c2ccccc2)cc1NNC(=O)OC(C)C [Bifenazate] | 1.24 | 1.21 | 1.11 | 1.06 | 0.851 |
| O=[N+]([O-])c1ccc(O)c([N+](=O)[O-])c1 [2,4-Dinitrophenol] | – | 1.15 | 1.11 | 0.966 | 0.305 |
| Nc1cc(Cl)cc(C(=O)O)c1Cl [Chloramben] | – | 1.02 | 1.02 | 1.18 | 1.64 |
| CCC(C)C1OC2(C=CC1C)CC1CC(CC=C(C)C(OC3CC(OC)C(OC4CC(OC)C([NH2+]C)C(C)O4)C(C)O3)C(C)C=CC=C3COC4C(O)C(C)=CC(C(=O)O1)C34O)O2.O=C([O-])c1ccccc1 (stereo not drawn) [Emamectin benzoate] | 1.02 | 1.08 | 0.877 | 0.0929 | 0.0231 |
| CCCCC(CC)COC(=O)c1ccc(C(=O)OCC(CC)CCCC)cc1 (configuration not stated) [Bis(2-ethylhexyl) terephthalate] | – | 0.974 | 1.13 | 1.09 | 1.28 |
| CS(=O)(=O)c1cc(C(F)(F)F)ccc1C(=O)c1cnoc1C1CC1 [Isoxaflutole] | 0.938 | 0.74 | 0.954 | 0.778 | 2.79 |
| CCCN(CCC)c1c([N+](=O)[O-])cc(C(F)(F)F)cc1[N+](=O)[O-] [Trifluralin] | 1.09 | 1.16 | 1.12 | 1.13 | 1.59 |
| CCCOc1nn(C(=O)[N-]S(=O)(=O)c2ccccc2C(=O)OC)c(=O)n1C.[Na+] [Propoxycarbazone-sodium] | 1.17 | 1.21 | 1.03 | 0.975 | 1.2 |
| O=C(O)C1(c2ccc3c(c2)OC[C@H](Cc2ccc(-c4ccccc4)cc2)[C@H]3O)CCCC1 | – | 0.875 | 0.823 | 0.781 | 0.0901 |
| O=[As][O-].[Na+] [Sodium arsenite] | 0.746 | 0.622 | 0.288 | 0.0446 | 0.0136 |
| O=C(O)C(F)(F)C(F)(F)C(F)(F)C(F)(F)C(F)(F)F | – | 0.973 | 0.941 | 0.896 | 0.93 |

| SMILES | Renilla luciferase signal (concentration: 0.01 uM) | Renilla luciferase signal (concentration: 0.1 uM) | Renilla luciferase signal (concentration: 1 uM) | Renilla luciferase signal (concentration: 10 uM) | Renilla luciferase signal (concentration: 100 uM) |
| --- | --- | --- | --- | --- | --- |
| CC1(c2ccc(Oc3ccccc3)cc2)OC(=O)N(Nc2ccccc2)C1=O (configuration not stated) [Famoxadone] | 1.07 | 1.08 | 1.07 | 0.383 | 1.15 |
| Cc1[nH]c(=O)n(C(C)(C)C)c(=O)c1Cl [Terbacil] | 0.884 | 0.706 | 0.903 | 0.738 | 1.53 |
| O=C(O)COc1ccc(Cl)cc1Cl [2,4-Dichlorophenoxyacetic acid] | 1.31 | 1 | 0.995 | 1.02 | 1.69 |
| Clc1cc(Cl)c(Cl)cc1Cl [1,2,4,5-Tetrachlorobenzene] | – | 0.579 | 0.572 | 0.454 | 0.504 |
| CCC(=O)O[C@H]1CC[C@H]2[C@@H]3CCC4=CC(=O)CC[C@]4(C)[C@H]3CC[C@]12C [Testosterone propionate] | – | 0.869 | 0.772 | 0.878 | 1.11 |
| Cc1ccccc1[N+](=O)[O-] [2-Nitrotoluene] | – | 1.24 | 1.08 | 1.14 | 1.33 |
| CCCCC(CC)COC(=O)c1ccccc1C(=O)OCC(CC)CCCC (configuration not stated) [Di(2-ethylhexyl) phthalate] | 1.26 | 1.13 | 1.01 | 1.11 | 0.496 |
| COc1cc(-c2ccc(N)c(OC)c2)ccc1N [3,3'-Dimethoxybenzidine] | – | 0.89 | 0.92 | 0.684 | 0.388 |
| CCOP(=S)(OCC)Oc1ccc2c(C)c(Cl)c(=O)oc2c1 [Coumaphos] | 1.01 | 1.11 | 1 | 1.04 | 0.717 |
| O=c1n(Cl)c(=O)n(Cl)c(=O)n1Cl [Symclosene] | 1.05 | 0.995 | 0.923 | 1.18 | 1.88 |
| CCOP(=S)(Oc1cnc(C(C)(C)C)nc1)OC(C)C (stereo not drawn) [Tebupirimfos] | 1.07 | 1.22 | 1.16 | 1.08 | 1.4 |
| Cc1cnc(C2=NC(=O)C(C)(C(C)C)N2)c(C(=O)O)c1 (stereo not drawn) [Imazapic] | 1.11 | 1.17 | 1.18 | 1.14 | 1.72 |
| COc1cc(Cl)c(OC)cc1Cl [Chloroneb] | 0.913 | 0.991 | 1.07 | 1.06 | 1.91 |
| O=C1CCCO1 [4-Butyrolactone] | – | 0.916 | 0.91 | 0.928 | 1.07 |
| CC(C)CCCCCCCOC(=O)c1ccccc1C(=O)OCCCCCCCC(C)C | – | 1.21 | 1.01 | 1.1 | 1.26 |
| O=C(NC(=O)c1cc(F)c(F)cc1Cl)Nc1cc(F)ccc1N1CCC(C(=O)O)CC1 | – | 0.8 | 0.813 | 0.797 | 0.641 |
| COc1ccc(O)c(C(C)(C)C)c1 [2-tert-Butyl-4-methoxyphenol] | – | 0.947 | 0.971 | 1.22 | 1.03 |
| CC1=C(C(=O)Nc2ccccc2)SCCO1 [Carboxin] | 0.996 | 1.11 | 1.07 | 0.949 | 2.12 |
| Cc1c(F)c(F)c(COC(=O)C2C(/C=C(\Cl)C(F)(F)F)C2(C)C)c(F)c1F (configuration not stated) [Tefluthrin] | 0.953 | 0.885 | 1.03 | 0.886 | 1.47 |
| Cc1ccc(N)cc1N [2,4-Diaminotoluene] | – | 1.12 | 1.22 | 1.09 | 1.45 |
| CN/C(=N\[N+](=O)[O-])NCc1cnc(Cl)s1 [Clothianidin] | 0.978 | 0.964 | 0.897 | 1.05 | 1.48 |
